Results reported in PubChem BioAssay AID2732 (Emory University Molecular Libraries Screening Center, 2010).
The campaign covered roughly 220,000 compounds. About 8,200 (3.7%) were called active. This excerpt belongs to a sample that is enriched for actives. Unmarked numbers belong to inactive results.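 How the source made its calls: active means compounds that reduced the stress-induced luciferase reporter signal by more than about 70% of percent inhibition (limit read from the data); inactive means the rest.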

Experiment: inhibitors of CHOP promoter induction, primary screen, cell-based, unfolded protein response, luciferase reporter (AID 2732);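 further: 0% = tunicamycin plus vehicle and 100% = wells without tunicamycin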
Conditions: CHO-K1 CHOP-promoter luciferase, tunicamycin-induced, 15-18 h; at 10 µM; hits give high values

Q: For `CCOC(=O)C1CCCN(C(=O)CN(c2ccc(OC)cc2)S(=O)(=O)c2c(C)noc2C)C1` (centres undefined), which inhibition is on record?
A: 10.8%

Q: Which inhibition does the source give for `COc1ccc(/C=N/NC(=O)Cn2cc(C(F)(F)F)ccc2=O)cc1` here?
A: -10.7%

Q: Which inhibition does the source give for `Cc1noc(C)c1-c1nc(CSc2ccc(Cl)cc2)no1` here?
A: 20.1%

Q: Which inhibition does the source give for `CSc1nc2ccc(S(=O)(=O)N3CCc4ccccc43)cc2s1` here?
A: 71% (active)

Q: Which inhibition does the source give for `C=CC[n+]1c(-c2ccc(C)cc2)csc1NNC(=O)Nc1ccccc1` here?
A: 75.9% (active)

Q: Which inhibition does the source give for `S=C(NNC(=S)NC1CC2C=CC1C2)NC1CC2C=CC1C2` (centres undefined) here?
A: 9.31%

Q: With `CC(=O)N1CCC(N(C(=O)Nc2ccc(Cl)cc2)C(C)C)CC1` as the compound, how does the inhibition read?
A: 15.3%

Q: For `C/C(=N/Nc1nc(-c2ccccc2)c(CC(=O)O)s1)c1ccccc1`, which inhibition is on record?
A: -18.2%

Q: With `COc1ccc2cc1Oc1ccc(cc1)C[C@H]1c3cc(c(OC)cc3CCN1C)Oc1c(O)c(OC)cc3c1[C@H](C2)N(C)CC3` as the compound, how does the inhibition read?
A: -41.5%

Q: For `COCCn1c(SCC(=O)c2[nH]c(C)c(C(C)=O)c2C)nc2ccccc2c1=O`, which inhibition is on record?
A: -9.67%

Q: Which inhibition does the source give for `CC(=O)Nc1ccc(/C=C/C(=O)c2ccccc2)cc1` here?
A: -42%

Q: For `CN1CCN(c2ncc3c(n2)CC(c2ccccc2F)CC3=O)CC1` (centres undefined), which inhibition is on record?
A: 15.3%

Q: For `Cc1ccc(Cn2c(NC(=O)c3ccco3)nc3ccccc32)cc1`, which inhibition is on record?
A: 80.3% (active)

Q: With `CSc1ccc(NC(=O)/C=C/C(=O)O)cc1` as the compound, how does the inhibition read?
A: 6.47%

Q: Which inhibition does the source give for `Cc1cc(C)cc(NS(=O)(=O)c2ccc(Oc3ncc(C(F)(F)F)cc3Cl)cc2)c1` here?
A: 90.3% (active)

Q: With `Cc1cc(C(=O)OCC(=O)Nc2nccs2)c2ccccc2n1` as the compound, how does the inhibition read?
A: 23.3%

Q: For `Cc1cc(NC(=O)CCC(=O)N(c2cccc(F)c2)C(C(=O)NC2CCCC2)c2ccncc2)no1` (centres undefined), which inhibition is on record?
A: -6.58%

Q: Which inhibition does the source give for `Cc1nc(=O)c(-c2ccccc2)c(C)n1-c1ccc(Br)cc1` here?
A: 3.14%

Q: Which inhibition does the source give for `Cc1ccc(NC(=O)c2sc3nc(N)c(C#N)cc3c2N)cc1` here?
A: -25.7%

Q: For `CC(C)(C)NC(=O)Cn1nnc(-c2ccccc2Cl)n1`, which inhibition is on record?
A: 2.55%

Q: With `COc1ccc2[nH]cc(/C=C(/C#N)S(=O)(=O)c3ccccc3)c2c1` as the compound, how does the inhibition read?
A: 70.3% (active)

Q: With `COc1ccc(CC(=O)Nc2ccc(-c3nnc(-c4ccc(C)cc4)o3)cc2)cc1` as the compound, how does the inhibition read?
A: 83.6% (active)

Q: For `COc1ccc(-c2noc(-c3cccc(OC)c3OC)n2)cc1OC`, which inhibition is on record?
A: 19%

Q: For `COC(=O)c1sc(NC(=S)NC(=O)c2ccc(C)cc2)nc1C`, which inhibition is on record?
A: -2.37%
